Rv3671c inh = inhibits the M. tuberculosis serine protease Rv3671c; 320,000 compounds, 0.048% hits; inhibition, % at 5.96 µM; in the data active = inhibition above about 38%;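 also: extracellular domain of Rv3671c used as enzyme; 0% = enzyme with DMSO and 100% = no enzyme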
Target sequence (P9WHR9 whole entry, looked up, the tested form may be a part): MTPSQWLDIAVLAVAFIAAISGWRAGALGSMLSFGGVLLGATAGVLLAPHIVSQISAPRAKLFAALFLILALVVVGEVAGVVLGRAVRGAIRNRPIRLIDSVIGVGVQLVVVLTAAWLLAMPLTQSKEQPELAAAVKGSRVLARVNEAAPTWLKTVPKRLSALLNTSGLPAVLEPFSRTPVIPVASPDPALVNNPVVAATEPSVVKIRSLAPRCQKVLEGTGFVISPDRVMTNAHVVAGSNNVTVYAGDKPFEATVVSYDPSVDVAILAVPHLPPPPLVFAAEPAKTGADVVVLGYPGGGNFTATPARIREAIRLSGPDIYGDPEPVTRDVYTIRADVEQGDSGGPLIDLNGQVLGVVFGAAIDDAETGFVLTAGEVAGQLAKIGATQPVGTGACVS
FBA Mtb inh = Mtb fructose-bisphosphate aldolase inhibition. P9WQA3. purified M. tuberculosis FBA, fluorescence read-out. inhibition, % at 1 µM. 360,000 compounds, 2.3% hits. AID 588726; in the data active = inhibition above about 27%;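 also: 0% = vehicle and 100% = reference inhibitor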
Mtb UGM inh = blocks M. tuberculosis UGM enzyme. 320,000 compounds, 0.06% hits. P9WIQ1. purified UGM, fluorescence polarization probe displacement. inhibition, % at 10 µM. AID 504406; in the data active = inhibition above about 10%, passing the limit was not always enough; inconclusive = no clear call, values can overlap the other calls
GDH-TPI inh = counter-screen for M. tuberculosis FBA inhibitors: GDH-TPI coupled enzymes; GDH-TPI coupled enzyme counterscreen, NADH absorbance; AID 588335; 360,000 compounds, 1.2% hits; inhibition, % at 4.8 µM; in the data active = inhibition above about 30%;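 also: 0% = DMSO wells and 100% = wells lacking the enzyme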
RecA splice inh = inhibitors of M. tuberculosis RecA intein splicing. P9WHJ3. 290,000 compounds, 0.75% hits. cell-free RecA intein splicing, fluorescence. inhibition, % (test concentration not listed); in the data active = inhibition above about 30%; inconclusive = no clear call, values can overlap the other calls;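 also: 0% = vehicle wells and 100% = reference inhibitor control wells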
Mtb betalactam = beta-lactam sensitization of Mtb H37Rv. inhibition, % at 25 µM. M. tuberculosis H37Rv growth with meropenem, percent inhibition. 330,000 compounds, 0.27% hits; call rule not given here;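 also: growth measured after seven days incubation then overnight dye step; 0% = bacteria only wells and 100% = bacteria with antibiotic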
Active calls of the source: *. An excerpt weighted towards active compounds, which were near 4% of everything screened.

Results for NC(=O)CSc1oc(-c2ccco2)nc1S(=O)(=O)c1ccc(F)cc1 ?
Rv3671c inh: 9; FBA Mtb inh: -1; Mtb UGM inh: 1; GDH-TPI inh: -2; RecA splice inh: 1; Mtb betalactam: 0

How did Nc1nccnc1C(=O)OCC(=O)N1CCN(S(=O)(=O)c2ccc(Cl)cc2)CC1 do in these assays?
Rv3671c inh: 6; FBA Mtb inh: 148*; GDH-TPI inh: 8; RecA splice inh: -3; Mtb betalactam: -13

Results for COc1ccc(CCC(=O)N2CCN(c3ccccc3)CC2)cc1OC ?
Rv3671c inh: -10; FBA Mtb inh: 0; Mtb UGM inh: 0; GDH-TPI inh: 8; RecA splice inh: 1; Mtb betalactam: 1

Results for Cc1ccc(S(=O)(=O)CCC(=O)OCC(=O)Nc2ccc(N3CCOCC3)cc2)cc1 ?
Rv3671c inh: 9; FBA Mtb inh: 1; Mtb UGM inh: 0; GDH-TPI inh: 4; RecA splice inh: -2; Mtb betalactam: -1

How did CCCCn1c(N)c(N(C(=O)CSc2nnc(C)n2-c2ccccc2)C2CCCC2)c(=O)[nH]c1=O do in these assays?
Rv3671c inh: 2; FBA Mtb inh: 0; Mtb UGM inh: 4; GDH-TPI inh: 9; Mtb betalactam: -4

What do the screens show for `COc1cccc(CNC(=O)CSc2nnc3c(n2)[nH]c2ccc(C)cc23)c1`?
Rv3671c inh: -1; FBA Mtb inh: -4; Mtb UGM inh: 1; GDH-TPI inh: 3; RecA splice inh: 3; Mtb betalactam: -7

Results for Cc1nc(N2CCOCC2)c2c(C)c(C(=O)Nc3ccccc3Cl)sc2n1 ?
Rv3671c inh: 17; FBA Mtb inh: -3; Mtb UGM inh: -3; GDH-TPI inh: 31*; RecA splice inh: -2; Mtb betalactam: -9

How did O=C(CCC(=O)N1CCc2ccccc2C1)NCCc1ccc(Cl)cc1 do in these assays?
Rv3671c inh: -5; FBA Mtb inh: 3; Mtb UGM inh: 2; GDH-TPI inh: 5; RecA splice inh: 1; Mtb betalactam: -3

Results for Cc1cccc(Sc2c(C=O)c3ccccc3n2C)c1 ?
Rv3671c inh: 1; FBA Mtb inh: -5; Mtb UGM inh: 1; GDH-TPI inh: 1; RecA splice inh: 30*; Mtb betalactam: 4

Results for O=C1/C(=C/c2cccnc2)SC(=S)N1NS(=O)(=O)c1ccccc1 ?
Rv3671c inh: -15; FBA Mtb inh: 0; Mtb UGM inh: -2; GDH-TPI inh: 34*; RecA splice inh: 6; Mtb betalactam: 4

How did Cc1ccc(NC(=O)C2CCC(N3C(=O)C4CCCCC4C3=O)CC2)cc1 (stereo unspecified) do in these assays?
Rv3671c inh: 4; FBA Mtb inh: 1; Mtb UGM inh: 1; GDH-TPI inh: -1; RecA splice inh: 2; Mtb betalactam: -4

What do the screens show for `COc1ccccc1NS(=O)(=O)c1cc(N)ccc1N1CCOCC1`?
Rv3671c inh: -7; FBA Mtb inh: -1; Mtb UGM inh: 4; GDH-TPI inh: 6; Mtb betalactam: 2

What do the screens show for `COc1ccc(/C=C\C(=O)c2c(O)ccc3c(C)cc(=O)oc23)cc1OC`?
Rv3671c inh: -1; FBA Mtb inh: 5; Mtb UGM inh: 0; GDH-TPI inh: 52*; RecA splice inh: 0; Mtb betalactam: 99

How did CCCCCCCC(=O)Nc1cc(C(=O)NCCC)ccc1N1CCC2(CC1)CC(c1ccccc1)=NO2 do in these assays?
Rv3671c inh: 2; FBA Mtb inh: 1; Mtb UGM inh: 3; GDH-TPI inh: 5; RecA splice inh: 1; Mtb betalactam: -5

How did CC(C)(C)c1[nH]nc2c1C(c1ccoc1)C(C#N)=C(N)O2 (stereo unspecified) do in these assays?
Rv3671c inh: 1; FBA Mtb inh: 2; Mtb UGM inh: 3; GDH-TPI inh: -5; RecA splice inh: 56*; Mtb betalactam: 0

Results for CN(CC(=O)Nc1ccc(Br)cc1)Cc1ccccc1 ?
Rv3671c inh: -7; FBA Mtb inh: 1; Mtb UGM inh: -4; GDH-TPI inh: 2; RecA splice inh: 4; Mtb betalactam: -2

Results for COC(=O)Cc1cc(=O)n(-c2ccccc2)[nH]1 ?
Rv3671c inh: -32; FBA Mtb inh: 2; Mtb UGM inh: 0; GDH-TPI inh: 2; RecA splice inh: 50*; Mtb betalactam: 0

What do the screens show for `COc1ccc(/C=N/NC(=O)c2ccc(NC(=O)c3cccc([N+](=O)[O-])c3)cc2)c(C(=O)O)c1OC`?
Rv3671c inh: -11; FBA Mtb inh: 2; Mtb UGM inh: 3; GDH-TPI inh: 31*; RecA splice inh: -3; Mtb betalactam: 0

How did Cc1c(Cc2ccccc2)c(=O)oc2cc(OCC(=O)N3CCC(C(N)=O)CC3)ccc12 do in these assays?
Rv3671c inh: -1; FBA Mtb inh: 124*; Mtb UGM inh: 1; GDH-TPI inh: 16; Mtb betalactam: -10

What do the screens show for `O=c1c2c(nc3c(-c4ccc(Cl)cc4)c[nH]n13)CCCC2`?
Rv3671c inh: -3; FBA Mtb inh: 17; Mtb UGM inh: 2; GDH-TPI inh: 17; RecA splice inh: -2; Mtb betalactam: 94

How did O=C(c1cccs1)N(Cc1cccc(F)c1)C1CCS(=O)(=O)C1 (stereo unspecified) do in these assays?
Rv3671c inh: 4; FBA Mtb inh: 0; Mtb UGM inh: 2; GDH-TPI inh: -14; RecA splice inh: -3; Mtb betalactam: -1

What do the screens show for `COc1ccc(C=NNC(=O)c2cc(C)oc2C)cc1O`?
Rv3671c inh: 7; FBA Mtb inh: 1; Mtb UGM inh: 0; GDH-TPI inh: 31*; Mtb betalactam: 2

What do the screens show for `COc1ccc(CC(=O)OCn2nnc3ccccc3c2=O)cc1`?
Rv3671c inh: -1; FBA Mtb inh: 1; Mtb UGM inh: 1; GDH-TPI inh: 6; RecA splice inh: -1; Mtb betalactam: 99

What do the screens show for `COCCN(C(=O)COC(=O)c1ccc(Cl)s1)c1c(N)n(Cc2ccccc2)c(=O)[nH]c1=O`?
Rv3671c inh: 6; FBA Mtb inh: -1; Mtb UGM inh: -4; GDH-TPI inh: 1; RecA splice inh: 13; Mtb betalactam: -5

How did Cc1c(Cl)cccc1NC(=O)CSCc1cc(=O)[nH][nH]1 do in these assays?
Rv3671c inh: -4; FBA Mtb inh: -7; Mtb UGM inh: 6; GDH-TPI inh: 1; RecA splice inh: 85*; Mtb betalactam: -9

What do the screens show for `COc1cc(NC(=O)c2ccc(-c3cn[nH]c3)c3ccoc23)cc(OC)c1OC`?
FBA Mtb inh: 0; GDH-TPI inh: 13

How did O=C(N/N=C/c1ccc([N+](=O)[O-])cc1)c1cc(C2CC2)[nH]n1 do in these assays?
Rv3671c inh: -3; FBA Mtb inh: -1; Mtb UGM inh: 0; GDH-TPI inh: 35*; RecA splice inh: 1; Mtb betalactam: 1

What do the screens show for `O=C(Nc1ccc(C(=O)O)cc1)/C(=C\C=C\c1ccccc1)NC(=O)c1cccc(Br)c1`?
Rv3671c inh: -29; FBA Mtb inh: -3; Mtb UGM inh: 4; GDH-TPI inh: 42*; RecA splice inh: 14; Mtb betalactam: 0
